Structures are written as SMILES. Records with an inconclusive call do not appear. Values without a mark were called inactive. Calls of active or inactive are those of the source. Calls follow the shape of the dose curve; as a rule, active = well fitted inhibition curve with a large enough effect; inconclusive = small, poorly fitted or top-dose-only effect, or effect the other way; inactive = flat fitted curve, though single readings scatter.

Experimental findings from PubChem BioAssay (NCATS) are described below.
Potency is read from the fitted curve at half-maximal effect.

A short description of this test: qHTS for Inhibitors of Plasmodium falciparum (GB4) proliferation (AID 504315). Also: nearly all actives have a fitted effect of over 50% in size.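 As to activity change, negative = inhibition: 0% = DMSO vehicle and -100% = 0.29 µM artemisinin control.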 Conditions: P. falciparum GB4 in erythrocytes, SYBR Green DNA, 72 h; series mostly up to 6.7 µM; activity change, negative = inhibition: at the top concentration. The method, boiled down:
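Erythrocytes infected with P. falciparum line (0.3% parasitemia, 2.5% hematocrit final) incubated with compounds 72 h at 37 °C, 5% CO2; SYBR Green lysis buffer added, fluorescence read next day. Normalized to 0.29 uM artemisinin and DMSO.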
Background: In qHTS, concentration-response curves come from the screen itself.
Take `COc1ccc(-c2nc(-c3ccccc3)c(NC(C)C)o2)cc1`: the Potency was 1.51 µM (active).
Take `C=CCOC(=O)C(C(C)=O)[C@@H](NC(=O)OC)c1ccc2ccccc2c1` (stereo not given in full): the “activity change, negative = inhibition” value is -13.3%.
On to `CC1(OC(=O)CCc2ccccc2)C(=O)C=C2C=C(c3ccc(C#N)cc3)N(CC3CC3)C=C2C1=O` (stereo not given), for which the Potency result was “inactive”.
For `C[C@@H]1CC[C@H]2C(=O)O[C@@H](COc3ccc(C(C)(C)C)cc3)CN2[C@H]1c1ccc(Br)cc1`, the “activity change, negative = inhibition” value was -11.5%.
Same read-out and setting: the figure for `CC(=O)OC[C@H]1O[C@H](CCON=C(C)CCN2CCCc3nc(C)c(C)cc32)C=C[C@H]1OC(C)=O` is -8.06%.
Consider `CCCCc1cc2c(cn1)=C(OC(=O)c1cccs1)C(C)(OC(=O)CC)C(=O)C=2` (stereo not given), for which the Potency was 1.69 µM (active).
The same measure, in the same setting: the figure for `CCCCc1cc2c(cn1)C(=O)C(C)(OC(C)=O)C(=O)C2` (stereo not given) is 1.69 µM (active).
Take `COc1ccc2c(c1)C(=O)[C@H](OC(=O)N[C@H]1CCCc3ccccc31)[C@@H](c1ccc(OC)c(Br)c1)O2`: the “activity change, negative = inhibition” value was -2.38%.
The same measure, in the same setting: to `C#CCCCON=C1C[C@@H](O)[C@H](O)[C@H]2[C@@H]3C(=O)N(Cc4ccccc4)C(=O)[C@@H]3CC[C@H]12` belongs -5.71%; to `COC(=O)C1=C(C(=O)OC)[C@@H]2N(CC=C(C)C)c3ccccc3[C@@]23CCC(=O)N(CCc2ccccn2)C3=N1`, -1.42%.
For `COC(=O)C1=C(C)N(Cc2ccco2)C(=O)NC1c1ccc(Br)cc1` (stereo not given), the “activity change, negative = inhibition” value was 8.81%.
For `COC(=O)[C@H]1[C@@H](c2ccccc2)NC(=O)N(CCc2cc(OC)c(OC)c(OC)c2)[C@@H]1C`, the “activity change, negative = inhibition” value is 2.02%.
Same read-out and setting: to `CCCCC1=CC2=CC(=O)C(C)(OC(=O)CCc3ccccc3)C(=O)C2=CO1` (stereo not given) belongs 7.16%; to `COc1ccc2c(c1)C(=O)[C@@H](OC(=O)NCCc1ccc(OC)c(OC)c1)[C@H](c1ccc(OC)c(Br)c1)O2`, 9.77%.
On the same count and under the same terms, to `CC1=CC[C@@H](COc2ccccc2)O[C@@]2(C1)C(=O)Nc1cccc(Br)c12` belongs -2.31%.
On the same count and under the same terms, to `CCCCC1=CC2=C(c3ccco3)C(=O)C(C)(OC(=O)c3ccc(OC)cc3)C(=O)C2=CN1C1CCCCC1` (stereo not given) belongs 4.32%; to `COc1ccc(COC(=O)NN=C2C[C@@H](O)[C@@H](O)[C@@H]3[C@H]4C(=O)N(C5CCCCC5)C(=O)[C@@H]4CC[C@@H]23)cc1`, 4.17%; to `COc1ccc(-c2ccc3c(n2)CCCN3CC(O)CN2CCCc3nc(C)c(C)cc32)cc1` (stereo not given), -2.84%.
For the molecule `CC(CCN1CCCc2nc(C)c(C)cc21)=NOC[C@@H](C)[C@H](OCc1ccccc1)C(C)C`, the “activity change, negative = inhibition” value was -13.1%.
The same measure, in the same setting: the figure for `COC(=O)C1=C(C)N(Cc2ccccc2)C(=S)NC1CCc1ccccc1` (stereo not given) is 4.06%.
